# HPGD block: blocks human HPGD enzyme activity. P15428. purified HPGD, NADH fluorescence kinetic, PGE2 substrate. Potency, µM, most hits filed as inhibitors. hit rate 4.3% among 150,000; active = well fitted inhibition curve with a large enough effect, not every such curve was filed as active; inconclusive = small, poorly fitted or top-dose-only effect, or another doubt; inactive = no such curve, though single readings can be large or run the other way
#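 20 nM HPGD preincubated 15 min at room temperature with compound in 50 mM Tris-HCl pH 8, 0.01% Tween 20. Started with 1 mM NAD+ and 30 uM prostaglandin E2; NADH fluorescence (360/450 nm) read 5 times over 30-s intervals, last minus first.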
# HttQ103 aggreg: inhibitors of mutant huntingtin aggregate formation in PC12 cells; Potency, µM (doses to about 46.1 µM), hits mostly inhibitors; PC12 HttQ103-GFP aggregates, Acumen cytometry, 40 h; hit rate 1.1% among 220,000; note: nearly all actives have a fitted effect of over 60% in size
#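 Multiplexed with ATP-based cell death, this channel scores GFP aggregates in PC12 cells expressing inducible HTTex1-Q103-GFP. Induction used 100 nM tebufenozide; compounds were tested in concentration series.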
# CBFb-RUNX1 inh: CBF-beta/RUNX1 interaction disruption. AlphaScreen CBFb-His/RUNX1-biotin binding, biochemical. 230,000 tested, under 10 active. Potency, µM (titrated, usually from 59.8 µM), most hits filed as inhibitors. AID 1477
# Target sequence (Q01196 whole entry, looked up): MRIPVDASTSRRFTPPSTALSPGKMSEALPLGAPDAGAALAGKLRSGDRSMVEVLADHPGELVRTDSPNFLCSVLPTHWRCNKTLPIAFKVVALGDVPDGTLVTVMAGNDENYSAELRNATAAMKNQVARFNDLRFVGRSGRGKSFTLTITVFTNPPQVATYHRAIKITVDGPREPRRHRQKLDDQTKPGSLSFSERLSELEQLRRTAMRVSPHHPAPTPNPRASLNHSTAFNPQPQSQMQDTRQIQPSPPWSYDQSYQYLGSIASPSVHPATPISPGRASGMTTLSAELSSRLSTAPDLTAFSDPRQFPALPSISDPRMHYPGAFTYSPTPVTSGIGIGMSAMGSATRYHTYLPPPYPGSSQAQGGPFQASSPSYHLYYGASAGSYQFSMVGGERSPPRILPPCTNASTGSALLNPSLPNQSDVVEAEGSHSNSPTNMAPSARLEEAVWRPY
# Target sequence (Q13951 whole entry, looked up): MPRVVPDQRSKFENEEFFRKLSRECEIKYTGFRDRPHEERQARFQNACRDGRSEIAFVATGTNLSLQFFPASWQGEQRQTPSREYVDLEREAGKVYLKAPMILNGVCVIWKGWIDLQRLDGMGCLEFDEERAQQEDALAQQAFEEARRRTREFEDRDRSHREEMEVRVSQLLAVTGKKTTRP
#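 Room-temperature protein-protein interaction test with 30 nM each of His-tagged CBF-beta and biotinylated RUNX1, 15 min with compound, then 90 min with nickel plus streptavidin beads. Signal read in AlphaScreen mode.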
# ALDH1A1 block: blocks purified human ALDH1A1 activity | AID 1030 | P00352 | Purified ALDH1A1, NADH fluorescence, propionaldehyde substrate | hit rate 7.3% among 220,000 | Potency, µM (doses to about 75.3 µM), actives largely listed as inhibitors; active = well fitted inhibition curve with a large enough effect, not every such curve was filed as active; inconclusive = small, poorly fitted or top-dose-only effect, or another doubt; inactive = no such curve, though single readings can be large or run the other way
# HTT ATP protect: cytoprotection in Huntington HTT-Q103 PC12 cell model. hit rate 0.14% among 230,000. Potency, µM (series often up to 56.4 µM), usual class: activators. AID 1471. PC12 HTT-Q103 induced, cytoprotection, ATP luminescence, 40 h; note: nearly all actives have a fitted effect of over 45% in size
#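 Compounds added alongside 100 nM tebufenozide, which induces toxic Q103 huntingtin exon 1-GFP in stable PC12 cells; surviving cells quantified by luminescent ATP measurement. Medium: phenol red-free DMEM, 5% equine and 5% calf serum.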
# JMJD2E inh: JMJD2E (human) inhibition | B2RXH2 | JMJD2E catalytic domain, FDH-coupled NADH fluorescence (FDH is formaldehyde dehydrogenase) | Potency, µM (top dose mostly 57.1 µM), actives largely listed as inhibitors | hit rate 1.6% among 230,000 | AID 2147; active = well fitted inhibition curve with a large enough effect, not every such curve was filed as active; inconclusive = small, poorly fitted or top-dose-only effect, or another doubt; inactive = no such curve, though single readings can be large or run the other way; note: nearly all actives have a fitted effect of over 50% in size
# A number is an active result; i = inactive; ? = inconclusive; nt = not tested or not shown; [ ] = another dose, or the depositor's remark. A selection: hits, their analogues and other compounds. The true share with any hit is near 9.8%. Unless noted, calls come from the whole dose curve; as a rule, active = well fitted curve in the direction sought with a large enough effect; inconclusive = small, poorly fitted or top-dose-only effect, or another doubt; inactive = no such curve, though single readings can be large; an effect the other way counts as inactive or inconclusive.
SMILES,HPGD block,HttQ103 aggreg,CBFb-RUNX1 inh,ALDH1A1 block,HTT ATP protect,JMJD2E inh
CC(C)(C)c1ccc([C@@H](O)CCCN2CCC(C(O)(c3ccccc3)c3ccccc3)CC2)cc1,i,nt,i,i,?,i
O=C(CN1C(=O)CCC1=O)NCC12CC3CC(CC(C3)C1)C2,i,i,i,1.1µM,i,i
Oc1ccc(CNc2ccc(F)cc2)c2cccnc12,i,i,i,8.91µM,i,7.94µM
COCCN(C(=O)Cc1cccs1)c1nnc(-c2ccncc2)s1,i,i,i,13µM,i[10 µM],?
Cc1ccc(C)c(S(=O)(=O)Nc2ccccc2C(=O)Nc2cc(C)on2)c1,?,10µM,i,?,i,?
N#CC1=C(N)NC(SCC(=O)c2ccc(Br)cc2)=C(C#N)C12CCCCC2,i,?,nt,12.6µM,nt,i
CC(C)(C)NC(=O)C(c1ccncc1)N(Cc1cccs1)C(=O)Cn1nnc(-c2ccc(F)cc2)n1 (stereo unspecified),i,i,i,i,i[10 µM],i
CCN(Cc1ccncc1)C(=O)c1ccc2c(c1)S(=O)(=O)c1ccccc1C2=O,nt,i,i,?,i,i
Cc1ccc(NC(=O)COC(=O)CN2C(=O)NC(C)(C)C2=O)cc1S(=O)(=O)N1CCOCC1,nt,i,i,?,nt,i
CCC(Oc1ccccc1)C(=O)Nc1ccsc1C(=O)OC (stereo unspecified),?,i,i,14µM,i[10 µM],i
CC(C)CN1CCCC2(CCN(C(=O)c3csnn3)CC2)C1,i,nt,nt,i,i,nt
O=C(O)CCC(=O)NNC(=O)CCCOc1ccc(Cl)cc1Cl,i,i,i,i,i,i
O=C(CSc1nnc(NC2CCCCC2)s1)NN1C(=O)NC2(CCCCC2)C1=O,nt,i,i,i,i[10 µM],i
CN(C)S(=O)(=O)c1ccc(Cl)c(-c2nnc3n2CCCCC3)c1,nt,i,i,i,i,i
Cc1ccc(S(=O)(=O)N2CCCC2)cc1S(=O)(=O)N1CCCC1,i,i,i,18µM,i[10 µM],i
C=CCn1c(SCC(=O)c2ccc(O)c(O)c2)nnc1-c1cccnc1,nt,i[9.22 µM],?,nt,i[10 µM],3.5µM
C/C(Cn1nc([N+](=O)[O-])cc1C)=N\NC(=O)COc1ccc(Cl)cc1Cl,i,i,i,?,i[10 µM],i
O=C1c2ccccc2C(=O)N1CCSc1n[nH]c(=S)s1,?,i,i,2.2µM,i,?
CSc1nsc(/C=C/Nc2ccc(F)cc2)c1C#N,nt,i,i,?,i,?
C[C@H]1C[C@@H]2[C@@H]([C@@H](O)C[C@@]3(C)[C@H]2CC[C@]3(O)C(=O)CO)[C@@]2(C)C=CC(=O)C=C12,i,i,i,?,i,i
C=CCN1C(=O)/C(=C/c2ccc(O)c(OC)c2)S/C1=N/c1nccs1,i,i,i,1µM,nt,i
CSc1nsc(/C=C/Nc2cccc(Cl)c2)c1C#N,i,i,i,11.2µM,i,i
O=C(COc1ccccc1)NCc1ccccc1,28.2µM,i,i,i,i,i
CCOC(=O)c1c(-c2cccs2)csc1N,nt,i[9.22 µM],i,?,i[10 µM],i
C=C(C(C)=O)C(O)/C=C/c1ccco1 (stereo unspecified),i,nt,i,i,i,i
SMILES,HPGD block,HttQ103 aggreg,CBFb-RUNX1 inh,ALDH1A1 block,HTT ATP protect,JMJD2E inh
CC(=O)C1C(=O)CC(C)(O)C(C(C)=O)C1c1ccc(N(C)C)cc1 (stereo unspecified),i,i,i,3.2µM,i,i
CN(C)C(=O)CSc1nnc(Cc2ccccc2)n1CC1CCCO1 (stereo unspecified),nt,i,i,i,i,i
CC(C)CC1(C)N=C(c2ccccc2)C(=S)N1 (stereo unspecified),nt,?,i,?,i,i
CN(C)c1ccc(C2C3C(=O)NC(=O)C3ON2c2ccc(Cl)cc2)cc1 (stereo unspecified),i,i,i,25µM,i,i
O=C1CNC(=S)N1CCc1ccc(O)c(O)c1,nt,i[9.22 µM],i,nt,i[10 µM],13µM
CN1CCN(C2=Cc3cc(Cl)ccc3Sc3cc(F)ccc32)CC1,i,?,i,i,i[10 µM],i

# From PubChem
